# Reference: the supplement of paper PMC12282887
# ± gives the standard deviation of the averaged measurements.
# Tested on: E. coli BW25113 marRABp lux reporter
# Test: promoter activity interaction Z-score (Lux/OD deviation from empty-vector control); higher = stronger promoter induction by the compound
# Method: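 E. coli BW25113 (wild type or ΔmarA/ΔsoxS/Δrob) carrying pTU175 luxCDABE promoter reporters was grown in LB in 384-well plates at 37°C with each of 94 compounds at 4 two-fold concentrations, in biological duplicates. Luminescence and OD600 were read every 30 min for 12 h and integrated as AUC over 8 h (0-8 h WT, 1-9 h mutants). Lux AUC was divided by OD AUC; the interaction score is the residual of a Huber robust fit of each promoter against the empty-vector control, then Z-transformed per promoter.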
smiles,measurement,setting,value
C[C@@H]1O[C@@H]1P(=O)(O)O [Fosfomycin],promoter activity interaction Z-score,"0.011 µg/ml, genetic background: wild type",0.112 ± 0.27
same,promoter activity interaction Z-score,"0.011 µg/ml, genetic background: ΔmarA",0.0292 ± 0.18
same,promoter activity interaction Z-score,"0.011 µg/ml, genetic background: Δrob",-0.0327 ± 0.12
same,promoter activity interaction Z-score,"0.011 µg/ml, genetic background: ΔsoxS",0.00491 ± 0.17
same,promoter activity interaction Z-score,"0.023 µg/ml, genetic background: wild type",0.0365 ± 0.015
same,promoter activity interaction Z-score,"0.023 µg/ml, genetic background: ΔmarA",0.0557 ± 0.48
same,promoter activity interaction Z-score,"0.023 µg/ml, genetic background: Δrob",-0.0686 ± 0.17
same,promoter activity interaction Z-score,"0.023 µg/ml, genetic background: ΔsoxS",-0.0756 ± 0.00091
same,promoter activity interaction Z-score,"0.046 µg/ml, genetic background: wild type",-0.461 ± 0.53
same,promoter activity interaction Z-score,"0.046 µg/ml, genetic background: ΔmarA",-0.206 ± 0.0084
same,promoter activity interaction Z-score,"0.046 µg/ml, genetic background: Δrob",-0.0852 ± 0.1
same,promoter activity interaction Z-score,"0.046 µg/ml, genetic background: ΔsoxS",0.136 ± 0.17
same,promoter activity interaction Z-score,"0.091 µg/ml, genetic background: wild type",1.62 ± 0.061
same,promoter activity interaction Z-score,"0.091 µg/ml, genetic background: ΔmarA",1.31 ± 0.6
same,promoter activity interaction Z-score,"0.091 µg/ml, genetic background: Δrob",0.576 ± 0.054
same,promoter activity interaction Z-score,"0.091 µg/ml, genetic background: ΔsoxS",1.75 ± 0.052
NC(=O)c1cc[n+](CC2=C(C(=O)[O-])N3C(=O)[C@@H](NC(=O)[C@@H](c4ccccc4)S(=O)(=O)O)[C@H]3SC2)cc1 [Cefsulodin],promoter activity interaction Z-score,"1.7 µg/ml, genetic background: wild type",0.0888 ± 0.07
same,promoter activity interaction Z-score,"1.7 µg/ml, genetic background: ΔmarA",-0.156 ± 0.32
same,promoter activity interaction Z-score,"1.7 µg/ml, genetic background: Δrob",-0.151 ± 0.05
same,promoter activity interaction Z-score,"1.7 µg/ml, genetic background: ΔsoxS",-0.273 ± 0.013
same,promoter activity interaction Z-score,"3.5 µg/ml, genetic background: wild type",0.026 ± 0.046
same,promoter activity interaction Z-score,"3.5 µg/ml, genetic background: ΔmarA",-0.154 ± 0.15
same,promoter activity interaction Z-score,"3.5 µg/ml, genetic background: Δrob",-0.188 ± 0.075
same,promoter activity interaction Z-score,"3.5 µg/ml, genetic background: ΔsoxS",-0.12 ± 0.063
same,promoter activity interaction Z-score,"6.9 µg/ml, genetic background: wild type",-0.199 ± 0.15
same,promoter activity interaction Z-score,"6.9 µg/ml, genetic background: ΔmarA",-0.257 ± 0.49
same,promoter activity interaction Z-score,"6.9 µg/ml, genetic background: Δrob",-0.271 ± 0.049
same,promoter activity interaction Z-score,"6.9 µg/ml, genetic background: ΔsoxS",-0.324 ± 0.025
same,promoter activity interaction Z-score,"13.9 µg/ml, genetic background: wild type",1.24 ± 1.6
same,promoter activity interaction Z-score,"13.9 µg/ml, genetic background: ΔmarA",0.729 ± 0.25
same,promoter activity interaction Z-score,"13.9 µg/ml, genetic background: Δrob",0.241 ± 0.029
same,promoter activity interaction Z-score,"13.9 µg/ml, genetic background: ΔsoxS",0.341 ± 0.012
C[C@]12CC[C@@H]3c4ccc(O)cc4CC[C@H]3[C@@H]1CC[C@@H]2O [Estradiol],promoter activity interaction Z-score,"17 µg/ml, genetic background: wild type",0.0618 ± 0.2
same,promoter activity interaction Z-score,"17 µg/ml, genetic background: ΔmarA",-0.313 ± 0.021
same,promoter activity interaction Z-score,"17 µg/ml, genetic background: Δrob",-0.258 ± 0.042
same,promoter activity interaction Z-score,"17 µg/ml, genetic background: ΔsoxS",-0.0159 ± 0.095
same,promoter activity interaction Z-score,"34 µg/ml, genetic background: wild type",-0.352 ± 0.0081
same,promoter activity interaction Z-score,"34 µg/ml, genetic background: ΔmarA",-0.312 ± 0.088
same,promoter activity interaction Z-score,"34 µg/ml, genetic background: Δrob",-0.348 ± 0.044
same,promoter activity interaction Z-score,"34 µg/ml, genetic background: ΔsoxS",0.0387 ± 0.037
same,promoter activity interaction Z-score,"68.1 µg/ml, genetic background: wild type",-0.254 ± 0.14
same,promoter activity interaction Z-score,"68.1 µg/ml, genetic background: ΔmarA",-0.263 ± 0.18
same,promoter activity interaction Z-score,"68.1 µg/ml, genetic background: Δrob",-0.158 ± 0.23
same,promoter activity interaction Z-score,"68.1 µg/ml, genetic background: ΔsoxS",-0.162 ± 0.022
same,promoter activity interaction Z-score,"136.2 µg/ml, genetic background: wild type",-0.478 ± 0.16
same,promoter activity interaction Z-score,"136.2 µg/ml, genetic background: ΔmarA",-0.488 ± 0.082
same,promoter activity interaction Z-score,"136.2 µg/ml, genetic background: Δrob",-0.392 ± 0.36
same,promoter activity interaction Z-score,"136.2 µg/ml, genetic background: ΔsoxS",0.155 ± 0.22
